An excerpt weighted towards active compounds, which were near 3.5% of everything screened.
mHTT-CaM PPI inh = mutant huntingtin-calmodulin interaction inhibitors – biochemical, AlphaScreen, primary screen. AID 1671202, 2021. AlphaScreen His-mHTT/GST-CaM binding, luminescence. 3.6% of 190,000 active. inhibition, % at 15 µM. P42858;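 also: 0% = both proteins with DMSO and 100% = one protein alone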
Pf apPOL inh = Pf-apPOL inhibitors, biochemical, fluorescence; AID 1794808, 2022; Recombinant Pf-apPOL, molecular beacon fluorescence, 1.5 h; 0.25% of 210,000 active; inhibition, % at 10 µM; Plasmodium falciparum apicoplast DNA polymerase (apPOL)
Active calls of the source: *; / = no result given; ! = not confirmed by another sample. Rule as the data show it: active = inhibition above about 50%; inactive = the rest.

SMILES	mHTT-CaM PPI inh	Pf apPOL inh
COc1ccc(Cl)cc1S(=O)(=O)NCC(c1cccn1C)N1CCCC1 (stereo unspecified)	-2	-7
O=C(O)c1ccc(CN2CCOCC2)cc1	-2	-3
Cc1cccc(NC(c2ccccc2)c2ccc3ccc(C)nc3c2O)n1 (stereo unspecified)	77*	-1
COc1ccc(-c2ccc(S(=O)(=O)NCc3ccc(C(=O)O)cc3)cc2)cc1	-1	-12
COc1ccc(C)cc1NS(=O)(=O)CC(C)C	6	-4
O=C1CN(C(=O)c2ccc(Cl)cc2)C(c2ccc(F)cc2)c2cc(Br)ccc2N1 (stereo unspecified)	56*	-10
O=[N+]([O-])c1ccc(-c2csc(Nc3cc(Cl)cc(Cl)c3)n2)cc1	2	0
O=C(CSc1nc2[nH]ncc2c(=O)n1-c1ccccc1)Nc1ccc(C(F)(F)F)cc1	37	-5
CCOC(=O)c1cc(C)nn1C1CCN(C(=O)c2ccc(F)cc2F)CC1	-4	-3
COc1cc(Sc2ccc(Cl)cc2)ccc1[N+](=O)[O-]	/	-6
CCCC(=O)N1CCCC1c1nc2cc(-c3ccccc3F)ccc2o1 (stereo unspecified)	13	-1
CN1CCN(c2ncncc2N2CCC(C(=O)NCc3ccc(Cl)cc3)CC2)CC1	98*	-3
Cc1ccn2c(NCc3ccccc3)c(-c3ccccc3O)nc2c1	80*	1
C#CCSc1nc2ccccc2c(=O)n1Cc1ccccc1	-4	-7
CC(=O)c1cccc(NC(=O)CN(C)S(=O)(=O)c2ccc3[nH]c4c(c3c2)CCCC4)c1	28	-2
CC(C)(C)C(=O)Nc1sc2c(c1C(=O)Nc1ccccn1)CCCC2	-6	-8
COc1ccc(NC(=O)c2c(NC(=O)CNCc3ccco3)sc3c2CCC3)cc1	11	-2
Cc1noc(C)c1C1CCCN1Cc1cn[nH]c1-c1cccs1 (stereo unspecified)	15	3
O=C(CSc1nccc(-c2ccc3c(c2)OCO3)n1)c1ccc2c(c1)OCO2	-6	10
O=C(CSc1cn(Cc2ccc(Cl)cc2)c2ccccc12)NCc1ccco1	54*	-2
CCn1c(SCC(=O)Nc2ccc([N+](=O)[O-])cc2)nc2c(c1=O)SC(C)C2 (stereo unspecified)	10	-4
CCCCC(=O)N1CCCn2nc(-c3ccc(F)cc3)cc2C1	19	-9
Cn1c(CSCc2nc(-c3ccc(Cl)cc3)cs2)n[nH]c1=S	/	-18
COc1ccccc1NC1=CC(=NS(=O)(=O)c2ccccc2)c2ccccc2C1=O	94*	3
Clc1ccc(CN2CCc3nc(Nc4ccc5c(c4)OCO5)ncc3C2)cc1	36	-1
SMILES	mHTT-CaM PPI inh	Pf apPOL inh
N#COc1ccc(Nc2ccc(OC#N)cc2)cc1	95*	5
O=C1C(=O)N(Cc2ccc(F)cc2)c2ccccc21	45	0
CCCNC(=O)c1cnc2c(c(C)nn2C)c1Nc1ccc(C)cc1	4	-2
O=C(c1ccncc1)N1CCC(O)(c2ccccc2)C(N2CCCC2)C1 (stereo unspecified)	14	-1
CCOc1ccc(-n2c(CN3CCN(C(=O)NC4CCCC4)CC3)nc3cccnc32)cc1	3	-5
O=c1oc2c(-c3cccc(C(F)(F)F)c3)cc(O)cc2s1	40	1
O=C(NCCCN1CCCc2ccccc21)C1CCc2nc(N3CCOCC3)ncc2C1 (stereo unspecified)	30	-6
COc1cc(OC)c2c(c1C(CCN1CCOCC1)c1ccc(N(C)C)cc1)OC(=O)CC2c1ccc(N(C)C)cc1 (stereo unspecified)	100*	-6
O=C(NCc1ccc(N2CCCCCC2)nc1)c1cccc(F)c1	17	0
Cc1cc(S(=O)c2cc(C)cc(C(C)(C)C)c2O)c(O)c(C(C)(C)C)c1	72*	/
CC(C)(C)c1cc(C2=C(N3CCOCC3)C(=O)c3ccccc3C2=O)cc(C(C)(C)C)c1O	86*	-2
CC(C)n1cnnc1C1CCCN(Cc2ccsc2)C1 (stereo unspecified)	10	3
COc1cccc(NC(=O)CC2Nc3ccccc3NC2=O)c1 (stereo unspecified)	8	3
CCOC(=O)Cc1csc(NC(=O)CSc2ccccn2)n1	/	0
COc1ccccc1NC(=O)c1ccc(F)cc1	-6	-2
CCOc1ccc(Cl)cc1/C=C1/C(=O)ON=C1C	30	-9
COc1ccc(CC(=O)N2CCCC2c2ccc(OC)cc2)cc1 (stereo unspecified)	13	-2
Cc1cc(C)c(NC(=O)OCc2cccc3cccnc23)c(C)c1	100*	-9
CCC1=NN(C(=O)c2cccc([N+](=O)[O-])c2)C(O)(c2ccc(Cl)cc2)C1 (stereo unspecified)	77*	-2
O=C(Nc1ccc2c(c1)OCCO2)N1CCC(n2c(-c3ccoc3)nc3cccnc32)C1 (stereo unspecified)	29	-2
Cc1nn(C(=O)c2cccs2)c(C)c1Sc1ccc(Br)cc1	4	-4
COc1ccccc1N1CCN(CC(O)COc2cccc3ccccc23)CC1 (stereo unspecified)	23	-7
CC1(C(=O)O)NC(c2ccccc2O)C2C(=O)N(c3ccccc3[N+](=O)[O-])C(=O)C21 (stereo unspecified)	-5	-2
Cc1ccc(CCNC(=O)c2ccc(CS(=O)(=O)Cc3ccccc3C)o2)cc1	13	-8
Clc1ccc2c(c1)SS(Cl)=N2 (stereo unspecified)	55*	/
SMILES	mHTT-CaM PPI inh	Pf apPOL inh
CCC1=NN(C(=O)c2ccc(I)cc2)C(O)(C(F)(F)F)C1 (stereo unspecified)	15	3
CC(=O)Nc1ccc(NC(NC(=O)c2cccs2)C(=O)c2ccccc2)cc1 (stereo unspecified)	9	-5
Cc1[nH]nc(-c2cccc(F)c2)c1NC(=O)Cc1ccccc1	0	-1
O=C(CN1C(=O)/C(=C/c2ccccc2)Sc2ccccc21)NCc1ccccn1	72*	-8
CC1(C(=O)NCc2ccc(F)cc2)CCCN(S(=O)(=O)c2ccccc2Cl)C1 (stereo unspecified)	1	2
O=C1/C(=C/c2c(Cl)ccc([N+](=O)[O-])c2Cl)Sc2ccccc21	67*	2
O=C(NCc1ccc(N2CCOCC2)nc1)c1ccccc1F	-8	4
O=C(c1ccc(OCC2CCCN2C(=O)c2cc(F)ccc2Cl)cc1)N1CCOCC1 (stereo unspecified)	4	1
O=C(Cc1ccccc1)Nc1ncc(S(=O)(=O)c2ccc([N+](=O)[O-])cc2)s1	1	-4
Cc1ccccc1-c1nc(C2CCN(C(=O)c3ccc(Br)cc3)CC2)no1	54*	10
Cc1c(NC(=O)c2ncn[nH]2)cccc1-c1nc2cc(Cl)ccc2o1	53*	8
C=CCSc1nnc2c(n1)OC(/C=C/c1ccco1)Nc1ccc(Br)cc1-2 (stereo unspecified)	87*	1
C[C@@H]1CC=C[C@H]2[C@H]1C(=O)N(Cc1ccccc1)[C@H]2c1ccoc1	15	1
COc1ccc(C(=O)NCCn2cc(SCC(=O)Nc3ccccc3F)c3ccccc32)cc1	4	-3
Cc1cccc(N2CCN(C(=O)C3CCN(c4cncnc4N(C)C)CC3)CC2)c1C	52*	2
NC(=O)C(c1ccccc1)c1ccccn1 (stereo unspecified)	-1	-7
O=[N+]([O-])c1ccc(Cl)c(Nc2nc3nonc3nc2Nc2cc([N+](=O)[O-])ccc2Cl)c1	98*	/
O=C(Nc1ccc2oc(-c3ccccc3Cl)nc2c1)c1ccccc1[N+](=O)[O-]	-5	-8
O=C(NCc1ccco1)Nc1ccc2nc(-c3ccco3)c(-c3ccco3)nc2c1	96*	-2
COc1ccccc1C1=NN(C(=O)CN2CCCCC2)C(c2cc(C)ccc2C)C1 (stereo unspecified)	100*	-7
CCOc1ccccc1NC(=O)N1CCC2(CC1)Nc1cc(F)ccc1-n1cccc12	52*	4
CC(=O)Nc1ccc(/C=C2\OC(=O)c3c2cc(C)[nH]c3=O)cc1	2	-4
O=C(Nc1cccc(Cl)c1)N1CCC(N2CCN(Cc3ccc(F)cc3)C2=O)CC1	15	-3

High-throughput results from PubChem.
